Among the data in PubChem BioAssay AID1259313 (Sanford-Burnham Center for Chemical Genomics, 2017) are Tm shift relative to glycine control values, retold here.

The whole screen tested about 340,000 compounds, of which about 8,500 (2.5%) were called active. The full list was thinned out, with actives kept by preference. A number with no mark means an inactive call.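 Rule for the calls: active = melting temperature shift of at least 10% of the positive control shift, at one fixed dose; inactive = the rest.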

The subject of this assay is Glutamate receptor ionotropic, NMDA 3A (GRIN3A) ligand-binding domain. Description: NR3A LBD thermal stabilization by compounds – biophysical, differential scanning fluorimetry, uHTS, primary screen (AID 1259313). Conditions: at 25 µM, active compounds read high, 0% = protein alone, 100% = glycine-bound protein.
`COC(=O)c1ccc(NC(=O)c2ccccc2NS(=O)(=O)c2ccccc2)cc1`: the Tm shift relative to glycine control was 2.17%.

Turning to `Cc1cnc(CN(C)C(=O)C2CCC(=O)N(CCc3cccc(F)c3)C2)[nH]1` (centres undefined), the Tm shift relative to glycine control is -3.25%.

As to `COc1ccc(NC(=S)Nc2ccc(S(N)(=O)=O)cc2)c(C)c1`, the Tm shift relative to glycine control is -1.86%.

Take `Oc1ccc(-c2nc3ccccc3nc2-c2ccc(O)cc2O)c(O)c1`: the Tm shift relative to glycine control is -6.22%.

Regarding `COc1cccc(CNC(=O)c2nnn(CC(=O)Nc3cc(Cl)ccc3C)c2N)c1`, the Tm shift relative to glycine control was 2.58%.

Turning to `CC1Cc2ccccc2N1CC(=O)Nc1ccc2c(c1)OC(F)(F)O2` (centres undefined), the Tm shift relative to glycine control was -9.28%.

Turning to `Cn1c(=O)c2c(nc(NCCc3ccccc3)n2Cc2ccccc2)n(C)c1=O`, the Tm shift relative to glycine control is -12.7%.

Take `COc1cccc(NC(C)=[N+](C)CCNS(=O)(=O)c2ccc(Cl)cc2)c1`: the Tm shift relative to glycine control was -3.14%.

Turning to `Cc1cccc([C@@H]2[C@@H]3C(=O)N(Cc4ccccc4)C(=O)[C@@H]3[C@]3(C)C(=O)N(c4ccc(Br)cc4)C(=O)N23)c1`, the Tm shift relative to glycine control was -3.72%.

Consider `Cc1ccc(S(=O)(=O)N2CCCCC2)cc1C(=O)N1CCN(CCO)CC1`, for which the Tm shift relative to glycine control is 2.45%.

With `Cc1ccc(-c2nn(-c3ccccc3)cc2C(=O)Nc2cccc(S(=O)(=O)N3CCOCC3)c2)cc1`, the Tm shift relative to glycine control was 10.7% (active).

Turning to `CN(C)/C=C(/C(=O)c1ccc(Cl)c(Cl)c1)c1nnnn1-c1ccccc1`, the Tm shift relative to glycine control is -0.1%.

As for `Oc1ccc(-c2cccc(-c3ccc(O)cc3)c2)cc1`, the Tm shift relative to glycine control is 31.9% (active).

For `CCOC(=O)C1CCN(C(=O)c2cccc(S(=O)(=O)N(CC)c3ccccc3)c2)CC1`, the Tm shift relative to glycine control was 0.33%.

`O=C(CSc1nc(-c2ccccc2)cs1)Nc1cccc([N+](=O)[O-])c1`: the Tm shift relative to glycine control is 34.4% (active).

Consider `CCOn1c(SC(C)C)nc2ccccc2c1=O`, for which the Tm shift relative to glycine control was -0.18%.

Regarding `N/C(=N\S(=O)(=O)c1cc(C(F)(F)F)cc(C(F)(F)F)c1)c1cccs1`, the Tm shift relative to glycine control is -1.45%.

For `CC1(C)O[C@@H]2CC3C4C[C@H](F)C5=CC(=O)C=CC5(C)C4C(O)CC3(C)[C@]2(C(=O)CO)O1` (some centres undefined), the Tm shift relative to glycine control was -0.79%.

Regarding `COc1cccc(/C=N/NC(=O)c2[nH]nc3c2CCc2ccccc2-3)c1O`, the Tm shift relative to glycine control was 20.4% (active).

On to `CCC(=O)Nc1ccc2nn(-c3ccc(F)cc3)nc2c1`, for which the Tm shift relative to glycine control was -10.1%.

Regarding `CC(Sc1nc(-c2ccccc2)cc(C(F)(F)F)n1)C(=O)Nc1ccc2c(c1)OCO2` (centres undefined), the Tm shift relative to glycine control was -3.7%.

On to `Cc1ccc(CN2CCC(N3CCC(C(=O)NCC4CCCO4)CC3)CC2)o1` (centres undefined), for which the Tm shift relative to glycine control was 0.34%.

For `CSc1cccc(NC(=S)N(C(C)C)C(C)c2ccccn2)c1` (centres undefined), the Tm shift relative to glycine control is 13.8% (active).

For `O=C1NC(c2ccc(-c3ccccc3[N+](=O)[O-])o2)C(C(=O)c2ccc(Cl)cc2)C(O)(C(F)(F)F)N1` (centres undefined), the Tm shift relative to glycine control is -17.2%.

On to `NS(=O)(=O)c1ccc(CCNC(=O)CN2C(=O)c3ccccc3S2(=O)=O)cc1`, for which the Tm shift relative to glycine control is 3.53%.

Turning to `CNc1nc(=O)n(C2CCCO2)cc1C` (centres undefined), the Tm shift relative to glycine control was -4.19%.

With `N#C/C(=C(/O)Cc1cccc2ccccc12)c1nc2ccccc2s1`, the Tm shift relative to glycine control was 19.3% (active).

Take `COc1ccc(Cl)cc1NC(=O)NC(C)C(C)(C)C` (centres undefined): the Tm shift relative to glycine control is -7.8%.

Consider `O=C(NCCCN1CCOCC1)C1CCCN(S(=O)(=O)N2CCCCC2)C1` (centres undefined), for which the Tm shift relative to glycine control is -1.39%.

For `O=C(O)c1ccc2c(c1)C(=O)N(NC(=O)c1ccc(O)cc1)C2=O`, the Tm shift relative to glycine control is 0.18%.

`CCOc1ccccc1NC(=S)C(=C([O-])c1ccc2c(c1)OCCO2)[n+]1ccc(CC)cc1`: the Tm shift relative to glycine control was -1.27%.

On to `CCOC(=O)CNc1nc(Cl)nc(Nc2ccccc2)n1`, for which the Tm shift relative to glycine control is -0.5%.

In the case of `Cc1ccc(Sc2cc(C(=O)c3ccccc3C(=O)O)ccc2[N+](=O)[O-])cc1`, the Tm shift relative to glycine control is 2.48%.

On to `CC(NC(=O)c1cc(=O)[nH]c2ccccc12)c1ccc(F)cc1F` (centres undefined), for which the Tm shift relative to glycine control is -1.44%.

Consider `Cc1cc(NC(=O)C(C)SCC(=O)Nc2cccc(S(=O)(=O)N3CCCCCC3)c2)no1` (centres undefined), for which the Tm shift relative to glycine control was -1.57%.

For the compound `N#C/C(=C\N1CCOCC1)S(=O)(=O)c1ccc(Cl)cc1`, the Tm shift relative to glycine control is -0.42%.

`O=C1CN(C(=O)c2cc(F)cc(F)c2)c2ccccc2N1`: the Tm shift relative to glycine control was -2.16%.

In the case of `Cc1ccc(-c2cn(S(=O)(=O)c3cccc([N+](=O)[O-])c3)nc2N)cc1`, the Tm shift relative to glycine control is 23.9% (active).

On to `CCN(CC)Cc1c(C(=O)OC)nnn1-c1nonc1N`, for which the Tm shift relative to glycine control was -0.56%.

Consider `O=C(CN1CCOCC1)Nc1c2c(nc3c1CCC3)CCC2`, for which the Tm shift relative to glycine control was 10.2% (active).

Take `O=C(Nc1cccc(Cl)c1)c1cncn1-c1ccc(F)cc1`: the Tm shift relative to glycine control is -0.7%.

In the case of `Cc1scc(C(=O)NNC(=S)NCC(C)C)c1C`, the Tm shift relative to glycine control was -0.09%.

With `COCCCNC(=S)N(Cc1ccccc1)Cc1ccc(F)cc1`, the Tm shift relative to glycine control is 0.84%.

`CC(C(=O)NC1CCCC1)N1CCN(S(=O)(=O)c2ccccc2Cl)CC1` (centres undefined): the Tm shift relative to glycine control is 16.8% (active).

For `COc1ccc(-c2cc(C(=O)n3cnc4ccccc43)c3ccccc3n2)cc1`, the Tm shift relative to glycine control was -1.16%.

As to `CC(=O)N1CCN(CC(=O)Nc2ccc(SC(F)F)cc2)CC1`, the Tm shift relative to glycine control was -2.44%.

As for `COc1ccc(C(=O)Oc2cc(/C=N/NS(=O)(=O)c3ccc(C)cc3)ccc2OC)cc1`, the Tm shift relative to glycine control is 14.3% (active).

As for `COc1ccc(CCNC(=O)CSCc2ccc(Br)cc2)cc1OC`, the Tm shift relative to glycine control was 0.53%.

For the compound `O=C(CCC(=O)NNc1nc2ccccc2c2nc(-c3ccccc3)nn12)NCCCN1CCCC1=O`, the Tm shift relative to glycine control is 0.34%.

Consider `Cc1cc(C)c(NC(=O)CN2CCOCCOCCOCCOCC2)c(C)c1`, for which the Tm shift relative to glycine control is 0.86%.

Regarding `COc1cc2ccccc2cc1C(=O)Nc1ccccc1C`, the Tm shift relative to glycine control is 3.64%.

With `COc1ccc(Cn2c(=S)[nH]c3cc(C(=O)N4CCCCC4)ccc3c2=O)cc1`, the Tm shift relative to glycine control was 0.18%.

On to `CCOC(=O)c1ccc(NC(=O)CNC(=O)c2ccco2)cc1`, for which the Tm shift relative to glycine control is -0.36%.

On to `O=C(Cn1nnc(-c2ccccc2)n1)N/N=C/c1ccc(-c2ccc(Cl)cc2)o1`, for which the Tm shift relative to glycine control was 384% (active).

Consider `O=C(NCCCN1CCOCC1)c1cnn2c(-c3ccccc3)cc(-c3ccccc3)nc12`, for which the Tm shift relative to glycine control is -3.89%.

On to `O=C(Nc1ccc2oc(-c3ccc4ccccc4c3)nc2c1)c1cccs1`, for which the Tm shift relative to glycine control is 25.9% (active).

Consider `CCC(C)n1[nH]c(=O)cc1N` (centres undefined), for which the Tm shift relative to glycine control is -2.66%.

As for `O=C(Nc1cccc(S(=O)(=O)NC2=NCCC2)c1)c1ccc(F)cc1F`, the Tm shift relative to glycine control was 0.09%.

With `COC(=O)c1sc(N)c(C(=O)OC)c1COC(=O)CNS(=O)(=O)c1ccc(C)cc1`, the Tm shift relative to glycine control is 13.2% (active).

Take `CC(C)(Oc1ccc(Cl)cc1)C(=O)OCC(=O)NCCc1ccc(S(N)(=O)=O)cc1`: the Tm shift relative to glycine control was -1.31%.

In the case of `COC(=O)c1ccccc1NC(=O)Cc1ccccc1OC`, the Tm shift relative to glycine control is -0.63%.

Take `CN(Cc1ccco1)S(=O)(=O)c1nnc(NC(=O)c2ccccc2)s1`: the Tm shift relative to glycine control is -1.03%.

As to `O=C(CN1CCc2ccccc2C1)Nc1cccc(S(=O)(=O)N2CCOCC2)c1`, the Tm shift relative to glycine control is 0.42%.

Take `Cc1ccc(S(=O)(=O)N2CCC3(CC2)OCCO3)c(C)c1`: the Tm shift relative to glycine control is -0.77%.

As for `COc1ccc(CNC(=O)CN2CCC(n3nnc4cc(F)ccc43)CC2)cc1`, the Tm shift relative to glycine control is 0.17%.

In the case of `O=C(COC(=O)c1cc(-c2cccs2)nn1-c1ccccc1)Nc1cc([N+](=O)[O-])ccc1Cl`, the Tm shift relative to glycine control was -1.02%.

In the case of `C[C@H](O)[C@@H]1C(=O)N2CCc3ccc(N4CCOCC4)cc3[C@@H]2C[C@@H]1N(C)C(=O)C(C)(C)C`, the Tm shift relative to glycine control was -1.15%.

On to `CC(C)N(C(=O)CSc1nnc(NC2CC2)s1)c1ccccc1`, for which the Tm shift relative to glycine control is -1.56%.

In the case of `O=C(CC1C(=O)NCCN1CC(c1ccccc1)c1ccccc1)NCCc1cn[nH]c1` (centres undefined), the Tm shift relative to glycine control was -1%.

Turning to `O=C(Nc1ccc(Cl)cc1)Nc1nnc(/C=C/c2ccccc2)s1`, the Tm shift relative to glycine control is 10.2% (active).

For `Cc1csc(NC(=O)C2CCN(S(=O)(=O)c3ccccc3)CC2)n1`, the Tm shift relative to glycine control is 2.42%.

On to `COc1ccc(CCNC(=O)COC(=O)c2ccc[nH]c2=O)cc1`, for which the Tm shift relative to glycine control is -2.27%.

As to `COC(=O)N/N=C/c1cn(CCCOc2ccc(C)cc2)c2ccccc12`, the Tm shift relative to glycine control was 12.8% (active).

For the compound `CC(=O)Nc1ccc(OC(=O)COc2ccc(Br)cc2)cc1`, the Tm shift relative to glycine control is 17.5% (active).

Turning to `COc1ccc(-c2ccc(CCC(=O)O)n2NC(=O)c2ccc(C(C)(C)C)cc2)cc1`, the Tm shift relative to glycine control was -1.21%.

For `COc1ccc(N(CC(=O)NC2CCCCCCC2)S(=O)(=O)c2c(C)nn(C)c2C)cc1`, the Tm shift relative to glycine control was -1.2%.

For the compound `COc1ccccc1CNC(=O)C1CCN(S(=O)(=O)c2ccc3c(c2)OCCO3)CC1`, the Tm shift relative to glycine control was 6.45%.

For the compound `O=C(Oc1ccc(-c2nnco2)cc1)c1ccc(F)c(S(=O)(=O)N2CCOCC2)c1`, the Tm shift relative to glycine control was 0.78%.

As to `Cc1cc(NC(=O)Nc2ccc(Cl)cc2)n(-c2ccccc2)n1`, the Tm shift relative to glycine control was 3.84%.

For `CC(C)(C)C(=O)Nc1cccc(-c2ccc[nH]2)n1`, the Tm shift relative to glycine control is 11.2% (active).

Consider `CC1CCCN(C(=O)c2cc(-c3ccco3)nc3ccccc23)C1` (centres undefined), for which the Tm shift relative to glycine control was 1.06%.

Consider `CC1C(=O)Nc2ccc(S(=O)(=O)N3CCN(c4ccccc4F)CC3)cc2NC1=O` (centres undefined), for which the Tm shift relative to glycine control is 0.26%.

As for `O=C(COC(=O)c1cc(=O)[nH]c2ccccc12)Nc1nc(-c2cccc(Br)c2)cs1`, the Tm shift relative to glycine control was 10.6% (active).

With `CCn1c(SCCC(C)C)nnc1-c1c[nH]c2ccccc12`, the Tm shift relative to glycine control is -26.6%.

`O=C(O)c1cc(S(=O)(=O)N(Cc2ccccc2)c2cccc(C(F)(F)F)c2)ccc1Cl`: the Tm shift relative to glycine control was 2.79%.

As to `CCOC(=O)c1c(C)[nH]c(C2=NNC(=NC(C)COC)SC2)c1C` (centres undefined), the Tm shift relative to glycine control was -1.92%.

Take `Cc1cc(C)nc(/N=C2\NC(=O)CC(C(=O)O)N2c2ccc(Cl)cc2Cl)n1` (centres undefined): the Tm shift relative to glycine control was -1.26%.

Consider `NC(=O)C1CCN(CC(O)CSc2ccc(F)cc2)CC1` (centres undefined), for which the Tm shift relative to glycine control was -0.69%.

`C=CCn1cnc2scc(-c3ccccc3)c2c1=O`: the Tm shift relative to glycine control was 5.11%.
